From PubChem BioAssay (Tox21) come the findings set out here.

Molecules are shown by their SMILES. Several values for one entry are separate records, joined by “and”; a condition that tells them apart may be missing. Equal entries are not always repeated. Records with an inconclusive call do not appear. Where a call stands in place of a potency, no number is given. Activity calls are given as the source filed them. Calls come from the whole dose curve; as a rule, active = well fitted activation curve with a large enough effect in the repeat runs; inconclusive = weak or mixed curves; inactive = no such curve, though single readings can be large or run the other way.
Potency is the fitted concentration of half-maximal effect.

This experiment is described as follows: qHTS assay for small molecules that induce genotoxicity in human embryonic kidney cells expressing luciferase-tagged ATAD5 (AID 651632). Note: nearly all actives have a fitted effect of over 15% in size. As to conditions: HEK293T ATAD5-luciferase induction, 16 h; series mostly up to 83.3 µM. The source says: U.S. Tox21 Program National Center for Advancing Translational Sciences [NCATS] NIH Chemical Genomics Center [NCGC] U.S. Environmental Protection Agency [EPA] National Institutes of Environmental Health Sciences [NIEHS] National Toxicology Program [NTP] U.S. Food and Drug Administration [FDA] Tox21 Assay Overview: As cancer cells divide rapidly and during every cell division they need to duplicate their genome by DNA replication. The failure to do so results in the cancer cell death. Based on this concept, many chemotherapeutic agents were developed but have limitations such as low efficacy and severe side effects etc. A new cell based assay was developed to find the compounds that effectively block DNA replication either by directly damaging DNA or by inhibiting other cellular mechanisms. Enhanced Level of Genome Instability Gene 1 (ELG1; human ATAD5) protein levels increase in response to various types of DNA damage. Using a luciferase reporter-gene tagged with ATAD5, a cell-based assay [developed by Kyungjae Myung, NHGRI, NIH] was used to measure the induction of ATAD5 in human embryonic kidney cells (HEK293T). So, increase in luciferase activity can be used to identify the compounds that cause genetic stress.
Tox21 Assay Protocol Summary: For genotoxicity screening, 2,000 cells in 5 uL/well were dispensed into white, solid-bottom 1536-well plates using a Multidrop Combi (Thermo Scientific) dispenser. Following transfer of 23 nL compound or DMSO vehicle by a pin tool, the plates were incubated 16 hr at 37C and 5% CO2. 5 ul Amplite (AAT Bioquest, Inc.) was then added to each plate and following 30 min incubation at room temperature, luciferase activity was quantified on a ViewLux CCD-based plate reader.
For orientation: qHTS replaces the single test concentration by a dilution series.
As to `CNC(=O)Oc1cccc2c1OC(C)(C)C2`, the Potency entry is “inactive”.

Consider `CC(C)Nc1ccc(Nc2ccccc2)cc1`, for which the Potency entry is “inactive”.

As for `CC(C)CON=O`, the Potency entry is “inactive”.

For the compound `CCNCC`, the Potency entry was “inactive”.

As for `CCCCOC(=O)COC(=O)c1ccccc1C(=O)OCCCC`, the Potency entry is “inactive”.

For `CCCCCCCCCC(CC)c1ccc(S(=O)(=O)O)cc1` (stereo not given), the Potency result is “inactive”.

Consider `CCOP(=S)(OCC)SCSC(C)(C)C`, for which the Potency result was “inactive”.

Regarding `CCC/C=N/O`, the Potency entry is “inactive”.

On to `CS(=O)(=O)NC(=O)c1cc(Oc2ccc(C(F)(F)F)cc2Cl)ccc1[N+](=O)[O-]`, for which the Potency result was “inactive”.

Regarding `C[C@]12CC[C@H]3[C@@H](CCC4=CC(=O)CC[C@@H]43)[C@@H]1CC[C@@H]2O`, the Potency result was “inactive”.

With `CCCCCCCCCc1ccc(O)cc1`, the Potency entry is “inactive”.

In the case of `CCOP(=O)(OCC)OCC`, the Potency result is “inactive”.

As to `CCC[CH2][Sn]([Cl])([Cl])[CH2]CCC`, the Potency result was “inactive”.

In the case of `CCCCCCCCCCCCCl`, the Potency result is “inactive”.

As for `CC(C)(O)C#N`, the Potency result was “inactive”.

For `ClCC(Cl)CCl`, the Potency result was “inactive”.

For `O=C(O)c1nn(Cc2ccc(Cl)cc2Cl)c2ccccc12`, the Potency entry is “inactive”.

With `N#Cc1cccnc1`, the Potency result was “inactive”.

As to `CSc1nc(NC(C)C)nc(NC(C)C)n1`, the Potency entry is “inactive”.

Turning to `Cn1c(-c2ccccc2)cc(-c2ccccc2)[n+]1C`, the Potency result was “inactive”.

Regarding `O=C(O)CF`, the Potency result was “inactive”.

For `COC(=O)Nc1nc2ccccc2[nH]1`, the Potency result was “inactive”.

Regarding `N#Cc1c(Cl)c(Cl)c(Cl)c(C#N)c1Cl`, the Potency was 424 nM (active) and 864 nM (active).

`CC(C)(c1ccccc1)c1ccc(O)cc1`: the Potency result was “inactive”.

Consider `c1ccc(C2CO2)cc1` (stereo not given), for which the Potency result was “inactive”.

As for `Clc1cccc(Cl)c1`, the Potency result is “inactive”.

With `COP(=S)(OC)SCn1nnc2ccccc2c1=O`, the Potency entry was “inactive”.

As for `Clc1ccc(C(Cl)(Cl)Cl)cc1`, the Potency result was “inactive”.

Regarding `Cc1cccc(N=Nc2ccc(N(C)C)cc2)c1`, the Potency was 986 nM (active) and 1.93 µM (active).

`CC(C)=CC1C(C(=O)OCc2cccc(Oc3ccccc3)c2)C1(C)C` (stereo not given): the Potency entry was “inactive”.

`Oc1ccc(Cl)cc1Cl`: the Potency result was “inactive”.

`c1ccc2c(c1)Nc1ccccc1S2`: the Potency entry was “inactive”.

For the compound `COP(=S)(OC)Oc1ccc(S(=O)(=O)N(C)C)cc1`, the Potency result is “inactive”.

Consider `CC[n+]1c(-c2ccccc2)c2cc(N)ccc2c2ccc(N)cc21`, for which the Potency entry was “inactive”.

On to `CCNc1nc(Cl)nc(NC(C)(C)C#N)n1`, for which the Potency result is “inactive”.

On to `C=C(C)C#N`, for which the Potency result is “inactive”.

With `CCOP(=S)(OCC)SCn1c(=O)oc2cc(Cl)ccc21`, the Potency entry was “inactive”.

Regarding `COP(=O)(NC(C)=O)SC` (stereo not given), the Potency result was “inactive”.

On to `CNC(=O)CSP(=S)(OC)OC`, for which the Potency entry is “inactive”.

In the case of `NN=C(N)N`, the Potency result was “inactive”.
